Screening results: PubChem, The Scripps Research Institute Molecular Screening Center
hcDAF12 agonist: H. contortus DAF-12 nuclear receptor activators, primary screen, cell-based, luminescence, HEK293, lit1-tk-luc reporter. HEK293 hcDAF-12 lit1-tk-luc reporter; 0% DMSO, 100% Δ7-dafachronic acid. activation, % at 6.8 µM. AID 652067, 2013. hit rate 1.4% among 370,000;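 active means activation above the mean of all tested compounds plus 3 SD, cut at about 5.5% in these data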;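 further: 100% = response to 3 µM Δ7-dafachronic acid high control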
DAX1 inh-1: DAX1 (NR0B1) inhibitors on StAR promoter, primary screen, cell-based, luminescence, SF-1 (NR5A1), full-length DAX-1; HEK293T StAR-luciferase reporter, SF-1/DAX-1 repression relief; inhibition, % at 6.8 µM; hit rate 1.1% among 370,000; AID 652010, 2013;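 active means inhibition above the mean over all tested compounds plus 3 SD, cut at about 3.6% in these data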;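 further: 0% = DAX-1 cells with DMSO and 100% = cells lacking DAX-1 with DMSO; higher inhibition means more luminescence from relief of DAX-1 repression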
DAX1 inh-2: DAX1 (NR0B1) inhibitors, primary screen, cell-based, HEK293, Gal4-DAX1, luciferase luminescence; Nuclear receptor subfamily 0 group B member 1 (Homo sapiens), P51843; hit rate 0.99% among 340,000; inhibition, % at 6.75 µM; HEK293 Gal4-DAX1 luciferase reporter;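 active means inhibition above the mean over all tested compounds plus 3 SD, cut at about 4.2% in these data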;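 further: 0% = DAX1-transfected cells with DMSO and 100% = empty-vector control cells with DMSO; inhibition shows as a rise in luminescence from relieved DAX1 repression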
Target sequence (P51843 207-470 limits assumed): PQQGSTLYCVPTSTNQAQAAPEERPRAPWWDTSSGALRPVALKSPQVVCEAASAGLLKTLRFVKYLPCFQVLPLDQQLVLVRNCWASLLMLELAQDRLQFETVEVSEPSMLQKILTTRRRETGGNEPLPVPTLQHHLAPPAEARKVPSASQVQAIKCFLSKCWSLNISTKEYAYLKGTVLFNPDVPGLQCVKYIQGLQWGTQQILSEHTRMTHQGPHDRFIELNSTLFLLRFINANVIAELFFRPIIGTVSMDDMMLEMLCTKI
hgDAF-12 ag: H. glycines DAF-12 receptor agonists, primary screen, cell-based, luminescence, HEK293, GAL4 fusion, UAS-luciferase; AID 687014, 2013; activation, % at 6.8 µM; hit rate 1.8% among 370,000; Nuclear hormone receptor DAF-12 (Heterodera glycines), GAL4 fusion; HEK293 GAL4-hgDAF12 UAS-luciferase reporter, agonist luminescence; normalized to butyrate control;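 active means activation above a cutoff set at the mean of all screened compounds plus 3 SD, cut at about 10% in these data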;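 further: 0% = DMSO wells and 100% = sodium butyrate wells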
ssDAF12 agonist: S. stercoralis DAF-12 nuclear receptor activators, primary screen, cell-based, luminescence, HEK293, GRIP1 co-expression, lit1-tk-luc; Nuclear hormone receptor DAF-12 (Strongyloides stercoralis); HEK293 ssDAF-12/GRIP1 lit1-tk-luc reporter; % of 3 µM dafachronic acid response; activation, % at 6.8 µM; hit rate 1% among 370,000;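 active means activation above the mean over all tested compounds plus 3 SD, cut at about 0.9% in these data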;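 further: 0% = DMSO-only wells and 100% = 3 µM delta7-dafachronic acid wells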
Active calls of the source: *. Only some compounds are listed: those with a hit (about 4.1% of all), similar ones and a draw of the others.

For Oc1ccc(-c2nc3ccccc3s2)c(O)c1 the results were hcDAF12 agonist 1, DAX1 inh-1 3, DAX1 inh-2 1, hgDAF-12 ag 8 and ssDAF12 agonist 0.
`O=C1N2Cc3ccccc3C2CS(=O)(=O)N1CCc1ccccc1` (centres undefined) gave hcDAF12 agonist -1, DAX1 inh-1 1, hgDAF-12 ag 4 and ssDAF12 agonist -2.
`COc1ccc(/C=N/NC(=O)c2[nH]ncc2Br)c(OC)c1` gave hcDAF12 agonist 1, DAX1 inh-1 1, DAX1 inh-2 2, hgDAF-12 ag 11* and ssDAF12 agonist 0.
`CN1OC[C@@H]2CN(C(=O)c3ccc(C#N)cc3)[C@H](c3cccc(Br)c3)C[C@@H]21` gave hcDAF12 agonist -1, DAX1 inh-1 -1, hgDAF-12 ag -1 and ssDAF12 agonist 0.
`O=C(Nc1ccccc1[N+](=O)[O-])NC1CCCCN(Cc2ccc(Cl)cc2)C1=O` (centres undefined) gave hcDAF12 agonist -2, DAX1 inh-1 0, hgDAF-12 ag -3 and ssDAF12 agonist -1.
Screening COc1ccccc1C(=O)Nc1nnc(-c2ccc(F)cc2)s1 returned hcDAF12 agonist 4, DAX1 inh-1 1, DAX1 inh-2 -1, hgDAF-12 ag 3 and ssDAF12 agonist 0.
COc1ccc(CSc2nnc3[nH]c(=O)cc(N)n23)cc1 was read as hcDAF12 agonist 3, DAX1 inh-1 0, DAX1 inh-2 -1, hgDAF-12 ag 1 and ssDAF12 agonist 3.7*.
Screening COCc1nnc(NS(=O)(=O)c2ccc(C)cc2)s1 returned hcDAF12 agonist 1, DAX1 inh-1 0, DAX1 inh-2 4.4*, hgDAF-12 ag 1 and ssDAF12 agonist 0.
For C/C(=N\NC(=S)NC(C)C)c1cccc([N+](=O)[O-])c1 the results were hcDAF12 agonist -2, DAX1 inh-1 -1, DAX1 inh-2 1, hgDAF-12 ag 3 and ssDAF12 agonist -2.
NC(=O)[C@@H]1CCCN1C(=O)c1ccc2oc(CCc3ccccc3)nc2c1 was read as hcDAF12 agonist 0, DAX1 inh-1 3.6*, DAX1 inh-2 1, hgDAF-12 ag 5 and ssDAF12 agonist -1.
Screening CCN(Cc1ccccc1)S(=O)(=O)c1cn(C)cn1 returned hcDAF12 agonist 0, DAX1 inh-1 0, DAX1 inh-2 1, hgDAF-12 ag 13* and ssDAF12 agonist -1.
`CCOc1ccc(C2CC(c3ccc(CC)cc3)Nc3nc(N)nn32)cc1` (centres undefined) gave hcDAF12 agonist -2, DAX1 inh-1 1, DAX1 inh-2 4.3*, hgDAF-12 ag 0 and ssDAF12 agonist -1.
For CCOC(=O)C1C(c2cccnc2)NC(=O)NC1(O)C(F)(F)F (centres undefined) the results were hcDAF12 agonist 0, DAX1 inh-1 0, DAX1 inh-2 2, hgDAF-12 ag 0 and ssDAF12 agonist 0.
Screening COc1cc(C(=O)NC2CCCCN(Cc3cccc(Cl)c3)C2=O)cc(OC)c1OC (centres undefined) returned hcDAF12 agonist -4, DAX1 inh-1 -1, hgDAF-12 ag 1 and ssDAF12 agonist -2.
Cc1ccccc1OCCN1C(=O)c2ccccc2C1=O was read as hcDAF12 agonist 2, DAX1 inh-1 1, DAX1 inh-2 2, hgDAF-12 ag 7 and ssDAF12 agonist -1.
`CCOC(=O)[C@]12CCCC3=C1N(CCC3)C(=O)[C@@H](CC(=O)NCC1CCCCC1)C2` gave hcDAF12 agonist -2, DAX1 inh-1 -1, hgDAF-12 ag 2 and ssDAF12 agonist -1.
Screening COC(=O)c1ccc(N/C=C/C(=O)c2ccccc2)cc1 returned hcDAF12 agonist 0, DAX1 inh-1 1, DAX1 inh-2 4.5*, hgDAF-12 ag 8 and ssDAF12 agonist 0.
O=C1CC(N2CCCN(Cc3ccccc3)CC2)=NC(=O)N1c1ccc(Br)cc1 was read as hcDAF12 agonist -1, DAX1 inh-1 0, hgDAF-12 ag 0 and ssDAF12 agonist -2.
